# Screening data deposited in PubChem by several laboratories.
# SKN-1 block: blocks SKN-1 activity in C. elegans; AID 624304; C. elegans VP596 Pgst-4::GFP/RFP ratio, acrylamide-induced, 24 h; inhibition, % at 21.8 µM; actives 0.49% (n = 360,000);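 active = interference check ratio from 0.5 to 1.5 plus GFP to RFP signal ratio inhibition reaching or exceeding a fixed threshold, cut at about 30% in these data, passing the limit was not always enough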
# PGE2 EP2 inh: blocks the human prostaglandin E2 receptor EP2; C6 glioma cells expressing human EP2, cAMP TR-FRET; cells stimulated with saturating PGE2; inhibition, % at 25 µM; actives 0.52% (n = 260,000); AID 1422;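 active = percent inhibition above 40 after rounding to a whole number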;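 note: rat C6 glioma host cells with rolipram phosphodiesterase inhibitor present; the protocol text gives 20 µM as final concentration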
# EP2 modulator: modulators of human EP2 prostaglandin E2 receptor. actives 0.83% (n = 260,000). EP2-expressing cells, cAMP HTRF FRET, PGE2 co-stimulation. induction, % at 25 µM. P43116. AID 940;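 active = compounds whose cAMP rise, as percent of the full-agonist control response, exceeds 60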;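 note: rat C6 glioma line stably carrying human EP2 under a CMV promoter; the protocol text gives 20 µM as final concentration; 100% = response of wells given 1 µM PGE2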
# Rev-erbA mod: Rev-erb alpha (human) modulation; Rev-erbα–FITC-DNA binding, fluorescence polarization, 90 min; activity, % at 10 µM; actives 0.79% (n = 370,000); P20393; AID 1259318;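 active = activity above about 14%, limit read from the data; passing the limit was not always enough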;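 note: 0% = DMSO wells with 35 nM protein and 100% = DMSO wells with 750 nM protein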
# Target sequence (P20393 whole entry, looked up): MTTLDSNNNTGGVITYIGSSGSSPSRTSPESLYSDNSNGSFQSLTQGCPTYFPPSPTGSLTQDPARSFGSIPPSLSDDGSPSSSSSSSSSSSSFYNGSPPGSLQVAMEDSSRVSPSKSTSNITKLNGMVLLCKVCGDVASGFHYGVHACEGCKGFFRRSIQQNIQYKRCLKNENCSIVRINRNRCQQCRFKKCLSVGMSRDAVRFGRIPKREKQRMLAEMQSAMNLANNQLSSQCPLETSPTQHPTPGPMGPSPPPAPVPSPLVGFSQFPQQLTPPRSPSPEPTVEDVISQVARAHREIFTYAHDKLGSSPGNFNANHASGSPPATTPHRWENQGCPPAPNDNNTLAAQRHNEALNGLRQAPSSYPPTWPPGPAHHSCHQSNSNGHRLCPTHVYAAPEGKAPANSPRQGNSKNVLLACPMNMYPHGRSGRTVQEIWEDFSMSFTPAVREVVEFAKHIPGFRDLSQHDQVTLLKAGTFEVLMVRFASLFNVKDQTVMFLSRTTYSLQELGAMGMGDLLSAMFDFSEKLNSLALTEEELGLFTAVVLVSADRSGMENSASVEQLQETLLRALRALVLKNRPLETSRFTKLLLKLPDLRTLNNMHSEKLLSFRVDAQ
# RAM network inh: inhibitors of the yeast RAM network; S. cerevisiae dse1pr::URA3 reporter, 5-FOA growth OD615, 2 d; analog-sensitive cbk1-as2 kinase mutant strain; inhibition, % at 50 µM; actives 1.8% (n = 190,000);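 active = inhibition above a set limit, 3 SD over mean compound inhibition, cut at about 8.4% in these data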;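 note: 0% = DMSO-only wells with no growth and 100% = 10 µM 1-NA-PP1 full growth; inhibition rescues growth on 5-FOA so higher OD means more RAM inhibition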
# PG9 binder: PG9 antibody binding by small molecule. TR-FRET gp120-PG9 antibody binding. inhibition, % at 6.7 µM. actives 0.43% (n = 360,000). AID 624416; in the data active = inhibition above about 8.5%
# Rev-erbA confirm: Rev-erb alpha (human) modulation, hit confirmation; shares compounds with Rev-erbA mod; Rev-erb alpha FITC-DNA binding, fluorescence polarization, 90 min; activation, % at 25 µM; actives 61% (n = 3,000);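 active = activation at or above a set limit, or at least 3 SD above the negative control mean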;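 note: 0% = 35 nM protein with DMSO and 100% = 750 nM protein high control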
# RORg counter: affects RORgamma DNA binding in a Rev-erb alpha counter-screen; shares compounds with Rev-erbA mod; purified RORgamma protein-FITC-DNA binding, fluorescence polarization; IC50, µM; actives 8% (n = 910); AID 1259320;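 active = Compounds whose fitted half-maximal concentration for disrupting protein-DNA binding is below 10 micromolar; the record names Rev-erb in its text, so the target is in doubt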
# * marks the source's active call; other numbers are inactive results; i = inactive; x = no result given. Hits are enriched below; roughly 2.9% of the tested compounds scored in any of these assays.
SMILES,SKN-1 block,PGE2 EP2 inh,EP2 modulator,Rev-erbA mod,RAM network inh,PG9 binder,Rev-erbA confirm,others
Cc1ccc(Cn2c(SCC(=O)Nc3cc(C)on3)nc3ccccc3c2=O)cc1,-15,10,24,45*,2,17*,19*,
O=C(CCc1nc2sc3c(c2c(=O)[nH]1)CCCC3)NCCc1ccc(Cl)cc1,11,x,x,21*,x,5,7,
Cc1cccc(-n2nc(C(=O)Nc3ccccc3)n3c(=O)cc(-c4ccccc4)nc23)c1,-16,16,9,5,7,0,x,
COc1ccc(CN(Cc2coc3ccccc3c2=O)CC2CCCO2)cc1OC (stereo not drawn),x,1,-2,x,x,x,x,
COc1ccc2c(c1)N(C)/C(=c1/s/c(=C3\C(=O)N(c4ccccc4)N=C3C)n(C)c1=O)S2,x,20,-6,x,x,x,x,
COc1cc2cc(C)c3nnc(SCC(=O)N4CCC(C)CC4)n3c2cc1OC,x,3,1,x,x,x,x,
COc1ccc2c(Cl)c(-c3nnc(SCC(=O)c4ccccc4)n3C)sc2c1,8,x,-2,95*,3,1,117*,RORg counter=i
COc1ccccc1NC(=O)N(CCCO)Cc1cc2c(C)ccc(C)c2[nH]c1=O,x,14,-5,x,x,x,x,
CCn1cc(/C=C/c2cc[n+](C)cc2)c2ccccc21,-27,x,x,179*,x,-16,160*,RORg counter=>40
Cc1[nH]c2ccccc2c1/C=C/c1cc[n+](C)cc1,-5,33,-40,251*,1,-22,172*,RORg counter=>40
CC1CCN(S(=O)(=O)c2ccc3nc(N4CCN(c5ccccc5)CC4)ccc3c2)CC1,x,x,x,92*,x,1,57*,RORg counter=>40
CC(C)(C)C(=O)Nc1ccc(N2CCN(c3ccc(C(F)(F)F)cn3)CC2)nc1,-11,11,-7,3,x,0,x,
COc1ccc(/C=C/C(=O)NC(=S)Nc2ccc(S(=O)(=O)Nc3nc(C)cc(C)n3)cc2)cc1,x,26,-119,x,x,x,x,
CCOCCCNC(=S)N(Cc1cc2ccc(C)cc2[nH]c1=O)CC1CCCO1 (stereo not drawn),x,6,4,x,x,x,x,
Cc1ccc(NC(=O)N(CCN2CCOCC2)Cc2cc3cc4c(cc3[nH]c2=O)OCO4)cc1,x,8,-2,x,x,x,x,
Oc1ccccc1-c1nc(NCc2ccccc2)c2ccccc2n1,-16,x,x,97*,x,6,77*,RORg counter=>40
COc1cc(NC(=O)c2snc3c(=O)[nH]cnc23)cc(OC)c1OC,x,14,6,x,x,x,x,
CCN(CC)c1ccc(/C=C(/C#N)C(=O)NCc2ccccc2)o1,12,20,3,25*,3,-14,6,
CCOC(=O)c1c(-c2ccccc2)csc1NC(=O)/C(C#N)=C\c1ccc(O)c(OC)c1,10,x,x,42*,x,-2,12*,
CC(C)Nc1nc(-c2cccnc2)nc(-c2ccc(Cl)cc2)c1C#N,13,x,x,247*,x,0,55*,RORg counter=>40
N#Cc1ccc(Oc2ccc(-c3cnc4ccccc4n3)cc2)cc1C#N,9,5,1,51*,4,0,30*,
CC(C)(C)c1ccc(C(=O)c2c[nH]c(C(=O)NCc3cccnc3)c2)cc1,8,13,31,1,1,-3,x,
CC[C@@H](Cn1nc(-c2cccs2)oc1=O)NC(=O)c1csc(NC(C)=O)n1,x,4,-9,x,x,x,x,
Nc1ccc2c3c(cccc13)C(=O)N(c1ccccc1)C2=O,-18,8,14,92*,2,-5,80*,RORg counter=>40
CCOC(=O)c1c(N)sc(N)c1C(=O)OCC,15,11,33,2,1,-8,x,
SMILES,SKN-1 block,PGE2 EP2 inh,EP2 modulator,Rev-erbA mod,RAM network inh,PG9 binder,Rev-erbA confirm,others
CC(C)CCn1c(SCC(=O)NC2CCS(=O)(=O)C2)nc2cc(Cl)ccc2c1=O (stereo not drawn),-5,x,x,21*,x,5,21*,
CCN(CC)c1ccc2cc(C=O)c(=O)oc2c1,-4,8,0,90*,2,-7,74*,RORg counter=>40
CC(C)(C)c1ncc(C(=O)Nc2cccc(N3CCCC3)c2)cn1,x,9,-85,x,x,x,x,
C=Cn1ncc(CN2CCCN(c3cccc(OC)c3)CC2)c1C,x,6,-8,x,x,x,x,
Cn1cc(Cl)c(C(=O)Nc2nc3ccc(Cl)cc3s2)n1,-1,5,-35,83*,0,8,25*,
COc1cc(NC(=O)c2cccs2)ccc1NC(=O)C(C)C,x,14,-21,x,x,x,x,
CC(C)NC(=O)/C(C#N)=C\c1ccc(N(C)C)o1,11,7,-13,15*,0,-30,12,
Cn1nc(CC(=O)NC2CCCCCCCCCCC2)c2ccccc2c1=O,19,x,10,-5,5,0,x,
NC(=O)c1nc(-c2cccnc2)nc2c1[nH]c(=O)n2Cc1ccccc1,x,x,-18,x,x,x,x,
Cc1cccc(Cn2c(SCCO)nc3c2c(=O)[nH]c(=O)n3C)c1,x,10,0,x,x,x,x,
Cn1c2ccccc2c(=O)c2cc(C#CC3(O)CCCCC3)ccc21,2,x,x,-7,x,-1,x,
COc1ccccc1C1(NC(=O)CCn2ccnc2-c2ccccc2)CCCC1,x,5,-27,x,x,x,x,
COc1cccc(-c2cc(-c3cccnc3)c(C#N)c(N)n2)c1,4,10,8,-8,x,-1,x,
C(=Cc1c[nH]c2ccccc12)c1nccc2ccccc12,48*,x,x,25*,x,-2,23*,
COc1cc(C(N)=O)cc(Br)c1OCc1ccccc1,9,7,32,-1,1,1,x,
CCCCCn1c(SCC#N)nc2cc(C(=O)NCC3CCCO3)ccc2c1=O (stereo not drawn),-5,6,3,71*,2,68*,38*,
CCOC(=O)c1c(NC(=S)Nc2ccc(C)cc2)sc2c1CCC2,-2,11,24,76*,6,-2,84*,RORg counter=>40
CC(c1nc2ccccc2[nH]1)n1c(=O)c(-c2cccs2)nc2ccccc21 (stereo not drawn),6,x,x,30*,x,0,18*,
Cc1occc1-c1nn(C2CCN(C(=O)c3ccccc3F)CC2)c(=O)o1,x,12,-59,x,x,x,x,
CCOC(=O)c1sc(=NC(=O)CCSc2ccccc2)n(C)c1C,-8,8,-1,27*,1,-1,13,
COc1ccc2oc(C(=O)OCC(=O)/C(C#N)=C(\C)N)c(C)c2c1,-11,11,-17,20*,5,0,14,
CC(C)Nc1nc(-c2ccncc2)nc(-c2ccc(Cl)cc2)c1C#N,4,9,44,20*,2,-3,9,
CCCC(c1nnnn1Cc1ccco1)N(Cc1ccc(C)cc1)Cc1cc2cc(C)ccc2[nH]c1=O (stereo not drawn),x,3,19,x,x,x,x,
O=C(O)c1cc(-c2ccccc2)nc2nc(N3CCCCC3)sc12,x,7,10,0,0,-1,x,
CCCCCCc1nc2nc(Cl)c(Cl)nc2[nH]1,3,x,x,22*,x,-2,-2,
